Tests used:
Assay in all cases: DAPPL (digital affinity profiling via proximity ligation, sequencing); 10 mM Tris-HCl pH 7.5, 50 mM NaCl, 1 mM DTT, 4% glycerol, room temperature, 30 min; GST-TFs on glutathione beads, 16-mer random dsDNA library, 0.1% formaldehyde crosslink after washing; high values mean tight binding
FEV = target: T1, FEV (Homo sapiens, UniProt Q99581 1-238); conditions: protein: recombinant; tags: N-terminal GST; dsDNA, one strand shown
T1 sequence: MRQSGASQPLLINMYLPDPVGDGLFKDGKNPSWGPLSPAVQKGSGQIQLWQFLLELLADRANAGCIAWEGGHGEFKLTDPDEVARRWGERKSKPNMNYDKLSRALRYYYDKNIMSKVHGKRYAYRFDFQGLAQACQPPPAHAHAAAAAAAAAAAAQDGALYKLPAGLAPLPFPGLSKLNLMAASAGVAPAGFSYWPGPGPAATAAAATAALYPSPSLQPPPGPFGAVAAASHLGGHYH
Outline: (§1)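 Binding signal is given per hexamer as its read frequency for a factor divided by its frequency in the tag-only sample. GST-fused human transcription factors were expressed in yeast, captured on glutathione beads, barcoded with DNA and pooled with that sample, then incubated with 200 nmole of a 16-mer random double-stranded DNA library in Tris/NaCl/DTT/glycerol buffer for 30 min at room temperature. The pools were then washed, crosslinked, proximity-ligated, amplified by PCR and sequenced on an Illumina NextSeq500.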

ETV5 = ETV5 (Homo sapiens, UniProt P41161 1-510); conditions: protein: recombinant; tags: N-terminal GST; dsDNA, one strand shown
Sequence of ETV5 (P41161 whole entry): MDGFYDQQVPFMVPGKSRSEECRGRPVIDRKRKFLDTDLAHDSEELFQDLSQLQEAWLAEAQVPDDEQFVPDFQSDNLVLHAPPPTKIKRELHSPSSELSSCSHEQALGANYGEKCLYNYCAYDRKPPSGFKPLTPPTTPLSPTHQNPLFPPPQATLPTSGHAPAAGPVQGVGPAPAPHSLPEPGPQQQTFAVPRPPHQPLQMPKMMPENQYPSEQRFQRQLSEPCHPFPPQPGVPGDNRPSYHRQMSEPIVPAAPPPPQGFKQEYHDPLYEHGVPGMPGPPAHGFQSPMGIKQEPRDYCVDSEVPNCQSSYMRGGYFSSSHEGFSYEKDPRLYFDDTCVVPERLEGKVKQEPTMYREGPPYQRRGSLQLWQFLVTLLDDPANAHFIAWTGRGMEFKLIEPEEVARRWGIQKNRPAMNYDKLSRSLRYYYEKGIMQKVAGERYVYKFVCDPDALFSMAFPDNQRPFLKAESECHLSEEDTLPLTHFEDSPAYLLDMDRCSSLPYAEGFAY
Outline: as §1

HSF1 = HSF1 (Homo sapiens, UniProt Q00613 1-529); conditions: protein: recombinant; tags: N-terminal GST; chain copies: 3; dsDNA, one strand shown
Sequence of HSF1 (Q00613 whole entry): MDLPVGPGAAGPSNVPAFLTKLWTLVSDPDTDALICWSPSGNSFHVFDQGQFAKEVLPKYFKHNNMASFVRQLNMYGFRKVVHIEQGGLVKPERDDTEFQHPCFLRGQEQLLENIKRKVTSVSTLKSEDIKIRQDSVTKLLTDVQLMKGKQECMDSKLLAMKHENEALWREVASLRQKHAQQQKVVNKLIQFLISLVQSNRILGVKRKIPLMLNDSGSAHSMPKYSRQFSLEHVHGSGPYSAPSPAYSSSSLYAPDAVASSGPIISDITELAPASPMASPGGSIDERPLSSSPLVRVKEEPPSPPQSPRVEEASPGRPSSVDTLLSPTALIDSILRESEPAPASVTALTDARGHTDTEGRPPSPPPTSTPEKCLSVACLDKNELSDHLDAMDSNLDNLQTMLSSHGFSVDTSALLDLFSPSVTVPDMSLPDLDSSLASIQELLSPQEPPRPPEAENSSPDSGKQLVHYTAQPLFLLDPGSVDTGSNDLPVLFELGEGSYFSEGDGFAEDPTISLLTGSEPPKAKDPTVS
Outline: as §1

SPIC = target: T2, SPIC (Homo sapiens, UniProt Q8N5J4 1-248); conditions: protein: recombinant; tags: N-terminal GST; dsDNA, one strand shown
T2 sequence: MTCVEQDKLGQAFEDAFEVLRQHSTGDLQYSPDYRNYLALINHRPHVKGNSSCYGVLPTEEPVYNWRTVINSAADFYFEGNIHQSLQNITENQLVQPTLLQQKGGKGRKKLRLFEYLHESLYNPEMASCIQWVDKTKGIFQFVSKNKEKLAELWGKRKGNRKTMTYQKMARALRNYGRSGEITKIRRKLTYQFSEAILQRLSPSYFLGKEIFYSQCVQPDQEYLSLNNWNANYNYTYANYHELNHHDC
Outline: as §1

ELF4 = ELF4 (Homo sapiens, UniProt Q99607 1-663); conditions: protein: recombinant; tags: N-terminal GST; dsDNA, one strand shown
Sequence of ELF4 (Q99607 whole entry): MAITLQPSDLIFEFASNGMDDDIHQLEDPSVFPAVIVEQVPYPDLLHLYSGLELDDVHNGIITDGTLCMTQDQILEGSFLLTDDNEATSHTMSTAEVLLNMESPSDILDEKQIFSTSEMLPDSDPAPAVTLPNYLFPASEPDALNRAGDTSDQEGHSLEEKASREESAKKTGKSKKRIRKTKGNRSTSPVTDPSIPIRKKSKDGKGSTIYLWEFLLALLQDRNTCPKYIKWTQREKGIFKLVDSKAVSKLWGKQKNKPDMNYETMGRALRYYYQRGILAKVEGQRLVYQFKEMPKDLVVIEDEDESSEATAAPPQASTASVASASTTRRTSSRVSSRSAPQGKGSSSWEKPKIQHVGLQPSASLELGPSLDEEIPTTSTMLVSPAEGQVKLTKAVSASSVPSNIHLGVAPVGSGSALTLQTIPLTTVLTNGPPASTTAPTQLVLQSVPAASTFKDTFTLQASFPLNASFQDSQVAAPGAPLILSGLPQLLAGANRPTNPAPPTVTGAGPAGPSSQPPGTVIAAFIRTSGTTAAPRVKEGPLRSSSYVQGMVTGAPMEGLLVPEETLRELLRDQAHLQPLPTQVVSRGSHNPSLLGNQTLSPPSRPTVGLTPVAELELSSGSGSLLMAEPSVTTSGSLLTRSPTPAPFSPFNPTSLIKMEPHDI
Outline: as §1

ELK4 = target: T3, ELK4 (Homo sapiens, UniProt P28324-2 1-405); conditions: protein: recombinant; tags: N-terminal GST; dsDNA, one strand shown
T3 sequence: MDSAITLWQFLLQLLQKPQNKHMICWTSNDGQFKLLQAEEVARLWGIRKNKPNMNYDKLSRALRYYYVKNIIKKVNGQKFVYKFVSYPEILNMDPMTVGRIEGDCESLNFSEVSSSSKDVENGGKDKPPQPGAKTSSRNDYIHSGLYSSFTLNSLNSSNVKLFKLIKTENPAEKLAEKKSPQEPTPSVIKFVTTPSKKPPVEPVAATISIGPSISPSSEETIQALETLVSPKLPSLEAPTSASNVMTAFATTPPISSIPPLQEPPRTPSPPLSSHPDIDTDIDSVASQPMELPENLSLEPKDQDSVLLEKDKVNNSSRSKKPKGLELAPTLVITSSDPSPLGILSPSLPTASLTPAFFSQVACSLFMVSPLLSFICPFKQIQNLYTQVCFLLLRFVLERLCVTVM
Outline: as §1

ETV2 = target: T4, ETV2 (Homo sapiens, UniProt O00321 1-342); conditions: protein: recombinant; tags: N-terminal GST; dsDNA, one strand shown
T4 sequence: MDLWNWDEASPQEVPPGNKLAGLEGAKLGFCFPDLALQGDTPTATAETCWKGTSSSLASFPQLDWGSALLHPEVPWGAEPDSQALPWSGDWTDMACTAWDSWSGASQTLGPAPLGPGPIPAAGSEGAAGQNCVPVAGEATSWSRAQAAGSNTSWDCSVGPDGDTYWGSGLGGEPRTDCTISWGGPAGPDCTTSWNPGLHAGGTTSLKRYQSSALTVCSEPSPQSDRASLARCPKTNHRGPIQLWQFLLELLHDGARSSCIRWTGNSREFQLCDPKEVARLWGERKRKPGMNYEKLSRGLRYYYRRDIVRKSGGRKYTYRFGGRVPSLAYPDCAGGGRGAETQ
Outline: as §1

ELF3 = target: T5, ELF3 (Homo sapiens, UniProt P78545 1-371); conditions: protein: recombinant; tags: N-terminal GST; dsDNA, one strand shown
T5 sequence: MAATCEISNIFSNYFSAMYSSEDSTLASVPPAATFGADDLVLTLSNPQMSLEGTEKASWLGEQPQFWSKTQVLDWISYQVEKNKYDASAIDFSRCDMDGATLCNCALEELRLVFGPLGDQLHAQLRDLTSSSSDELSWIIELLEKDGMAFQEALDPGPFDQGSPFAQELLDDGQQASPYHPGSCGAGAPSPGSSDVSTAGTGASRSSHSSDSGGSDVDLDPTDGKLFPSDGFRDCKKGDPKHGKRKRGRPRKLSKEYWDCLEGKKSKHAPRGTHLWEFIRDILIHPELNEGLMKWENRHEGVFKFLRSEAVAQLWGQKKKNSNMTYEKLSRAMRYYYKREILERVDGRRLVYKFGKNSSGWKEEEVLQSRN
Outline: as §1

CRX = CRX (Homo sapiens, UniProt O43186 1-299); conditions: protein: recombinant; tags: N-terminal GST; dsDNA, one strand shown
Sequence of CRX (O43186 whole entry): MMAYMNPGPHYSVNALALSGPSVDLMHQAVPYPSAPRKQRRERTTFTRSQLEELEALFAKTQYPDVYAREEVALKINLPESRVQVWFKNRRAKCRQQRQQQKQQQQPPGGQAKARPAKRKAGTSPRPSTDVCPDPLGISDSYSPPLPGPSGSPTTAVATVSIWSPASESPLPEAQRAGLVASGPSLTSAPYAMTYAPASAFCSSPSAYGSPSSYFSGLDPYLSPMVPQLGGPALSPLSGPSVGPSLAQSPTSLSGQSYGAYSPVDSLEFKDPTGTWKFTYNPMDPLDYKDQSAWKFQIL
Outline: as §1

ETV1 = ETV1 (Homo sapiens, UniProt P50549 1-477); conditions: protein: recombinant; tags: N-terminal GST; dsDNA, one strand shown
Sequence of ETV1 (P50549 whole entry): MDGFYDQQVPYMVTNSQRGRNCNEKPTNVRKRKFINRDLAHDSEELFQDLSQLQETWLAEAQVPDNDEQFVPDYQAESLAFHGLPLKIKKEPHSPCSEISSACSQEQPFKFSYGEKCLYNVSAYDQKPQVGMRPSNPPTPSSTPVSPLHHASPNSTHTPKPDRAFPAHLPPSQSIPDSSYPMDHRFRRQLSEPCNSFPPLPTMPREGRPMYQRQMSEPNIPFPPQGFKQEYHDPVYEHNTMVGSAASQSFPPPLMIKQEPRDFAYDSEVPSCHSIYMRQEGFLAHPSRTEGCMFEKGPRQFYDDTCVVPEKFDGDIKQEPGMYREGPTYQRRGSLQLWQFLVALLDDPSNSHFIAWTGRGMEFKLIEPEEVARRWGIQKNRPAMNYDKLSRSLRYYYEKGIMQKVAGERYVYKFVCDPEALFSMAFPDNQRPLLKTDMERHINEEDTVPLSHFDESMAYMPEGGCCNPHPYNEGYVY
Outline: as §1

ERF = target: T6, ERF (Homo sapiens, UniProt P50548 1-548); conditions: protein: recombinant; tags: N-terminal GST; dsDNA, one strand shown
T6 sequence: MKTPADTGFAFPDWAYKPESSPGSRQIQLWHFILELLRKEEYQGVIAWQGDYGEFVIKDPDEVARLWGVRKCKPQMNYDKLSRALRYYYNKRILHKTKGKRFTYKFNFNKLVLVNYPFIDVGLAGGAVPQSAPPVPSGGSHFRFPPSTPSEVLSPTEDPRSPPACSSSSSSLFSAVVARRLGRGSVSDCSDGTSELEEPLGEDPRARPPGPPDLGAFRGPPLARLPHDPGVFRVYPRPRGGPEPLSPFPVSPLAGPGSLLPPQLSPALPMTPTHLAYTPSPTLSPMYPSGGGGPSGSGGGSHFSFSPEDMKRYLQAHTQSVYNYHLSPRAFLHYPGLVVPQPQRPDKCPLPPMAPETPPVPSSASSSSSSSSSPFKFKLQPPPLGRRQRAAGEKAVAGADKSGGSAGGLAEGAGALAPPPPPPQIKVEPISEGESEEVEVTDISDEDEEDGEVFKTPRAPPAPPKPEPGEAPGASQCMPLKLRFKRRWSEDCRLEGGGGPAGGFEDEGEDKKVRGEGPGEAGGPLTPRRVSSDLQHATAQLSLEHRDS
Outline: as §1

ETV3L = target: T7, ETV3L (Homo sapiens, UniProt Q6ZN32 1-361); conditions: protein: recombinant; tags: N-terminal GST; dsDNA, one strand shown
T7 sequence: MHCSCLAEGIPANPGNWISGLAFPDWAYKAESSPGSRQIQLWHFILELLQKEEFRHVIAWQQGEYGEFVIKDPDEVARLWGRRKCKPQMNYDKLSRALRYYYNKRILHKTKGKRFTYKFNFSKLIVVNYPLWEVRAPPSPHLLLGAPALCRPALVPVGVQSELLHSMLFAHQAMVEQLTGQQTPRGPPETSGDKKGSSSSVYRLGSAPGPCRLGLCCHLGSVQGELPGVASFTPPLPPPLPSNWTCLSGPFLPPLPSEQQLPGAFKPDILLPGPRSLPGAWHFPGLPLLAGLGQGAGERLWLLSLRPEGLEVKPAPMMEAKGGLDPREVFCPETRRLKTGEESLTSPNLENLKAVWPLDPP
Outline: as §1

ETS2 = target: T8, ETS2 (Homo sapiens, UniProt P15036 1-469); conditions: protein: recombinant; tags: N-terminal GST; dsDNA, one strand shown
T8 sequence: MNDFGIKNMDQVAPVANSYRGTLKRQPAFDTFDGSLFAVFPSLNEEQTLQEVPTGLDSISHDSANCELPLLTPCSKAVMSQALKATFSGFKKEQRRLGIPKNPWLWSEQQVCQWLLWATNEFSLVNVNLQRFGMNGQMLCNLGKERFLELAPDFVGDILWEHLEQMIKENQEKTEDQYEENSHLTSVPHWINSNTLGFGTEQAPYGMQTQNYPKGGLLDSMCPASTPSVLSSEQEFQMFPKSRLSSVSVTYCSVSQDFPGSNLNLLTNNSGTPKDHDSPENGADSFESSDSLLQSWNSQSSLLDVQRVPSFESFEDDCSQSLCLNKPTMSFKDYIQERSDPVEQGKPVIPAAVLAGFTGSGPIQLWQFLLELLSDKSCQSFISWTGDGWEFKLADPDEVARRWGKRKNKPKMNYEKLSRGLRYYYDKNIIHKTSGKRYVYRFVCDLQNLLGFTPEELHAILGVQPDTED
Outline: as §1

SPDEF = target: T9, SPDEF (Homo sapiens, UniProt O95238 1-335); conditions: protein: recombinant; tags: N-terminal GST; dsDNA, one strand shown
T9 sequence: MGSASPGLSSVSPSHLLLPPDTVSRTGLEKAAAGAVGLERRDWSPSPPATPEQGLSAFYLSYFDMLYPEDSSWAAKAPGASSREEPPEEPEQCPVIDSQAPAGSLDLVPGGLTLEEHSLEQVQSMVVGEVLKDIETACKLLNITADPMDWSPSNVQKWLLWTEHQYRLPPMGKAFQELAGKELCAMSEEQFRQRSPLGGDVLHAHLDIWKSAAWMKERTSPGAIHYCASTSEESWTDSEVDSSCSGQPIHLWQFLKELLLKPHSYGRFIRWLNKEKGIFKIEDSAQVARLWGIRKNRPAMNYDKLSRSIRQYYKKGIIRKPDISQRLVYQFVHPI
Outline: as §1

ETV7 = target: T10, ETV7 (Homo sapiens, UniProt Q9Y603 1-341); conditions: protein: recombinant; tags: N-terminal GST; dsDNA, one strand shown
T10 sequence: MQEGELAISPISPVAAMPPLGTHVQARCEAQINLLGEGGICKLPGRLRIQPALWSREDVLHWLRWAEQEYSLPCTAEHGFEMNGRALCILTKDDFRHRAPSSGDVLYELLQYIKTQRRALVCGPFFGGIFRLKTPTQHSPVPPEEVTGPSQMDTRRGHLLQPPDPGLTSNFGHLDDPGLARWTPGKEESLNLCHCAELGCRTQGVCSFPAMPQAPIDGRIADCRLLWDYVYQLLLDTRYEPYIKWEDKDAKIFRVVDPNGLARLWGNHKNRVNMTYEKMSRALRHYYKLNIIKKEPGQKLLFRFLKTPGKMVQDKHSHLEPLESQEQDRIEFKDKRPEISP
Outline: as §1

ELF5 = target: T11, ELF5 (Homo sapiens, UniProt Q9UKW6-2 1-255); conditions: protein: recombinant; tags: N-terminal GST; dsDNA, one strand shown
T11 sequence: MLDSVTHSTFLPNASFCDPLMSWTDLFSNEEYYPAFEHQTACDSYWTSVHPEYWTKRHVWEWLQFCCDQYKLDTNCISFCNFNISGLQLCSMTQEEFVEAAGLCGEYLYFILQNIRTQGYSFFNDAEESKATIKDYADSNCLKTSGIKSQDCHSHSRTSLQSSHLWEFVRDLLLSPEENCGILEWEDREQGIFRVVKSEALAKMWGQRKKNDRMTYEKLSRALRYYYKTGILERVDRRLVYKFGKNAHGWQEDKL
Outline: as §1

ETV3 = target: T12, ETV3 (Homo sapiens, UniProt P41162-2 1-143); conditions: protein: recombinant; tags: N-terminal GST; dsDNA, one strand shown
T12 sequence: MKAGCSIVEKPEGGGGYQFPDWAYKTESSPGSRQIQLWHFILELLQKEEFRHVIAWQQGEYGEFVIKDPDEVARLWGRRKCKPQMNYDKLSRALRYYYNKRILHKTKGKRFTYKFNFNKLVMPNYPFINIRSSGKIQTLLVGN
Outline: as §1

ETV6 = ETV6 (Homo sapiens, UniProt P41212 1-452); conditions: protein: recombinant; tags: N-terminal GST; dsDNA, one strand shown
Sequence of ETV6 (P41212 whole entry): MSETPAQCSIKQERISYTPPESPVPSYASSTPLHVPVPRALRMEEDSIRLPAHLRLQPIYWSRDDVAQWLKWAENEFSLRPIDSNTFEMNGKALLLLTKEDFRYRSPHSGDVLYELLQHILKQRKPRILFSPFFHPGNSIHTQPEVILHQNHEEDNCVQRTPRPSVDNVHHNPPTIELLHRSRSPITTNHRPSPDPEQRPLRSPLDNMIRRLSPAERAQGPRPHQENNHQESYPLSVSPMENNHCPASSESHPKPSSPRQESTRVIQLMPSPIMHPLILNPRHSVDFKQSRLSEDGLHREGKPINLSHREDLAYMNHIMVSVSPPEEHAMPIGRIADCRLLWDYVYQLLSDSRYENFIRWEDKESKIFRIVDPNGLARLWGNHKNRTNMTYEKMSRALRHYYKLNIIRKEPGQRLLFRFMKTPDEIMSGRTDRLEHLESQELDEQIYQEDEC
Outline: as §1

AATAAG
binding signal (FEV): 1.26 fold enrichment (6-mer frequency, TF over GST control) | binding signal (ETV5): 1.25 fold enrichment (6-mer frequency, TF over GST control) | binding signal (HSF1): 1.52 fold enrichment (6-mer frequency, TF over GST control) | binding signal (SPIC): 1.3 fold enrichment (6-mer frequency, TF over GST control) | binding signal (ELF4): 1.26 fold enrichment (6-mer frequency, TF over GST control) | binding signal (ELK4): 1.2 fold enrichment (6-mer frequency, TF over GST control) | binding signal (ETV2): 1.19 fold enrichment (6-mer frequency, TF over GST control) | binding signal (ELF3): 1.29 fold enrichment (6-mer frequency, TF over GST control) | binding signal (CRX): 1.98 fold enrichment (6-mer frequency, TF over GST control) | binding signal (ETV1): 1.26 fold enrichment (6-mer frequency, TF over GST control) | binding signal (ERF): 1.32 fold enrichment (6-mer frequency, TF over GST control) | binding signal (ETV3L): 1.18 fold enrichment (6-mer frequency, TF over GST control) | binding signal (ETS2): 1.24 fold enrichment (6-mer frequency, TF over GST control) | binding signal (SPDEF): 1.26 fold enrichment (6-mer frequency, TF over GST control) | binding signal (ETV7): 1.19 fold enrichment (6-mer frequency, TF over GST control) | binding signal (ELF5): 1.27 fold enrichment (6-mer frequency, TF over GST control) | binding signal (ETV3): 1.29 fold enrichment (6-mer frequency, TF over GST control) | binding signal (ETV6): 1.33 fold enrichment (6-mer frequency, TF over GST control)

From paper PMC7862700, “An all-to-all approach to the identification of sequence-specific readers for epigenetic DNA modifications on cytosine”
